For some of these results: Measured potencies and affinities stand elsewhere.
Experiments:
Parameters in all cases: scale not given: direction of the effect not stated beside the values
[1] = molecular target: Protein translocase subunit SecA (Escherichia coli (strain K12)) (UniProt P10408); assay: Assay to Identify E. coli SecA ATPase Inhibitors; format: functional; conditions: 30 µM
[2] = molecular target: T1, Ubiquitin-activating enzyme e1, putative (Leishmania donovani (strain BPK282A1)) (UniProt E9BSI1); assay: Leishmania donovani Ubiquitin Activating Enzyme (LdE1); format: functional; conditions: 30 µM
T1 sequence (whole entry): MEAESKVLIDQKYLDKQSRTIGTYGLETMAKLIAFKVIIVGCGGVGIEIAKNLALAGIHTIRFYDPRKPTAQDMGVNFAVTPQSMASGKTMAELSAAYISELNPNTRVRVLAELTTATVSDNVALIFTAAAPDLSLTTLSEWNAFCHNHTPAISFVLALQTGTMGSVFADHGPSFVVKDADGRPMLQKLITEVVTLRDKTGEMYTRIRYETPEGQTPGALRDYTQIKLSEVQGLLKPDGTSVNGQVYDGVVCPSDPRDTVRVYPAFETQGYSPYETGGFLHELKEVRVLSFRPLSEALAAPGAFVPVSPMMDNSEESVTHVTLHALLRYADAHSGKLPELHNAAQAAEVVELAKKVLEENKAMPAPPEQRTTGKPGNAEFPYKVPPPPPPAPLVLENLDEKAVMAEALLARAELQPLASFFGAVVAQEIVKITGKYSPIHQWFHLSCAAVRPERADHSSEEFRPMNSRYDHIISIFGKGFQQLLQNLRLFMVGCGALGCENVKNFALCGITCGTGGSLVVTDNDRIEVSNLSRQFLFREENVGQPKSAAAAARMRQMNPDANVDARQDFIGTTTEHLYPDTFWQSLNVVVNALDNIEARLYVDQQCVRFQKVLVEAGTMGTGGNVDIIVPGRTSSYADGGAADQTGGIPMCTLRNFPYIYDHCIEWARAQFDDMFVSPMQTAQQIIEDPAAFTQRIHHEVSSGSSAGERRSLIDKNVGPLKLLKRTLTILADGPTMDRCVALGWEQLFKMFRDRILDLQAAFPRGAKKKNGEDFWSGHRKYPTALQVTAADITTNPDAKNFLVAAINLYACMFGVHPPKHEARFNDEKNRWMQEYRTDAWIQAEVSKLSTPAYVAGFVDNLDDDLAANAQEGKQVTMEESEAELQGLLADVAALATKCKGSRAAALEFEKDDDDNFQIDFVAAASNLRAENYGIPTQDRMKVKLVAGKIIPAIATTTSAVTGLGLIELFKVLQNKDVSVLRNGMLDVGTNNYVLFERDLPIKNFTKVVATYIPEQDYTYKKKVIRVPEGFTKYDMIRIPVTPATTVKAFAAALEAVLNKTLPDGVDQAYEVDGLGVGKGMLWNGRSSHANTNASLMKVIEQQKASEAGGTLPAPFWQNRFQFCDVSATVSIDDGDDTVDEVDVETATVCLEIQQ

[3] = molecular target: AMP-activated protein kinase, AMPK (Homo sapiens) (UniProt P54646+O43741+P54619+Q9UGJ0+Q9Y478+Q13131+Q9UGI9); assay: AMP-dependent Kinase enzyme assay. An in vitro enzyme assay that detects ADP turnover that is directly proportional to AMPK activity. This uses naive AMPK that is activated during the assay with MK-8722; format: functional; conditions: 30 µM
[4] = molecular target: Sialic acid-binding Ig-like lectin 9 (Homo sapiens) (UniProt Q9Y336); assay: Hs-Siglec9 ALPHAscreen SOP 20170721; conditions: 10 µM
Sequence of Sialic acid-binding Ig-like lectin 9 (Homo sapiens) (Q9Y336 whole entry): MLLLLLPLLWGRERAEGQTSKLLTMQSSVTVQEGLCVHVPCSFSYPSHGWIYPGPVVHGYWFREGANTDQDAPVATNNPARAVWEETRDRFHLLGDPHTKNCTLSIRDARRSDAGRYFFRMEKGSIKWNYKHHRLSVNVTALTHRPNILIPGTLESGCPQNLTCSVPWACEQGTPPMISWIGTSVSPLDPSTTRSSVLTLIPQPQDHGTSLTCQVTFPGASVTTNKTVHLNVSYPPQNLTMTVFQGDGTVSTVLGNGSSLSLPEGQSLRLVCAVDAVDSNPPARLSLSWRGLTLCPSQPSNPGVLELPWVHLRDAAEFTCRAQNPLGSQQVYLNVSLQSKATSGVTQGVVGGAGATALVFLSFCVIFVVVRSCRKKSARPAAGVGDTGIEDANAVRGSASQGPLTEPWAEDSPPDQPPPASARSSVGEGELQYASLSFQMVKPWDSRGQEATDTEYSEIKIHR

Trypanosoma cruzi = assay: Trypanosoma cruzi phosphomannomutase and mannose-1-phosphate guanylyltransferase assay; format: functional; conditions: 10 µM
[5] = molecular target: T2, Arginase-2, mitochondrial (Homo sapiens) (UniProt P78540); assay: in vitro enzyme assay to detect the production of urea directly proportional to the activity of Arginase II; format: functional; conditions: 33.3 µM; also: in the data most compounds retested in dose-response had high values
T2 sequence (whole entry): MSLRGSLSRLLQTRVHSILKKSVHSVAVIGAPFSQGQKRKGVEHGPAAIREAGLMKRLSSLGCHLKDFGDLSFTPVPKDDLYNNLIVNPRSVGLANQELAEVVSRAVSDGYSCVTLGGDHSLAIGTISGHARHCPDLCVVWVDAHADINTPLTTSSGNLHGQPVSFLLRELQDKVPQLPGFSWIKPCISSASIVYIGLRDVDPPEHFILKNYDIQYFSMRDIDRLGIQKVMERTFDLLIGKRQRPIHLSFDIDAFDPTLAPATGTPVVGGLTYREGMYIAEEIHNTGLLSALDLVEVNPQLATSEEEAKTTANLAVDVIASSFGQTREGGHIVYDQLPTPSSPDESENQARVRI

[6] = molecular target: T3, Proteasome subunit beta (Trypanosoma cruzi) (UniProt O96673); assay: Trypanosoma cruzi proteasome chymotrypsin-like activity (TcProtChymo) assay.; also: in the data most compounds retested in dose-response had high values; format: functional; conditions: 9.37 µM
T3 sequence (whole entry): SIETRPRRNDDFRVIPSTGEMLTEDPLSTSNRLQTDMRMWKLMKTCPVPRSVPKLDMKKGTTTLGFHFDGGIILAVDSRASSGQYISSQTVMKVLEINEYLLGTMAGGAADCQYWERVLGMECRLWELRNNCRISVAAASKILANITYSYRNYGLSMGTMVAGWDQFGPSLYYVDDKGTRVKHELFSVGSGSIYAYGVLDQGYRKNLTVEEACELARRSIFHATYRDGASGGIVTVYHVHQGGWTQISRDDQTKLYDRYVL

Homo sapiens = species: Homo sapiens; assay: To identify inhibition of the IFN signalling (Jak-Stat) pathway via expression of an eGFP reporter gene under the control of an IFN-stimulated response element (ISRE) containing MxA promoter.; format: functional; conditions: 30 µM
[7] = molecular target: T4, Tyrosyl-tRNA synthetase, putative (Trypanosoma cruzi (strain CL Brener)) (UniProt Q4DSP6); assay: Trypanosoma cruzi tyrosyl tRNA synthetase (TcYRS) _High Tyrosine SOP; format: functional; conditions: 30 µM; also: in the data most compounds retested in dose-response had high values
T4 sequence (whole entry): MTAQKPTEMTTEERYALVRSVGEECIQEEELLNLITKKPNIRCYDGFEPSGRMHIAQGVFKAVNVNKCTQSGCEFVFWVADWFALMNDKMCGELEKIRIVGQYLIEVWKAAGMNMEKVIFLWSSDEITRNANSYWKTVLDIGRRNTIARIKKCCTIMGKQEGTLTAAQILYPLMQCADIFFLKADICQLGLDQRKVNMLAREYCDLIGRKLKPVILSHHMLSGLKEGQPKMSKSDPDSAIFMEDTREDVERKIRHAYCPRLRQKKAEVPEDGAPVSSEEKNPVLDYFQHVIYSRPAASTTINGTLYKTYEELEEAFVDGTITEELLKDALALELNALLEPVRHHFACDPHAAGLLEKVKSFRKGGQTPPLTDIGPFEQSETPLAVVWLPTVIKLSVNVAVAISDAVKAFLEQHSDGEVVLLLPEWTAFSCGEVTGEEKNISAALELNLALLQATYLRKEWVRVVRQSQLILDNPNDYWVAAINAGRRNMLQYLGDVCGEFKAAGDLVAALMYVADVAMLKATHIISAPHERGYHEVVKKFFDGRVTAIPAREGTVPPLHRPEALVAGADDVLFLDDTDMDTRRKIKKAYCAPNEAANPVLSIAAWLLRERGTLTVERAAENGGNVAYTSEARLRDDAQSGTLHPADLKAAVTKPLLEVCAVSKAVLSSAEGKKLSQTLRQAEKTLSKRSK

[8] = molecular target: T4, Tyrosyl-tRNA synthetase, putative (Trypanosoma cruzi (strain CL Brener)); assay: Trypanosoma cruzi tyrosyl tRNA synthetase (TcYRS) SOP; format: functional; conditions: 30 µM
[9] = molecular target: Chromo domain-containing protein 1 (Saccharomyces cerevisiae (strain ATCC 204508 / S288c) (Baker's yeast)) (UniProt P32657); assay: ScCHD-1 Enzyme Inhibition Assay; format: functional; conditions: 30 µM; also: in the data most compounds retested in dose-response had high values
Sequence of Chromo domain-containing protein 1 (Saccharomyces cerevisiae (strain ATCC 204508 / S288c) (Baker's yeast)) (P32657 whole entry, the tested form may be a part): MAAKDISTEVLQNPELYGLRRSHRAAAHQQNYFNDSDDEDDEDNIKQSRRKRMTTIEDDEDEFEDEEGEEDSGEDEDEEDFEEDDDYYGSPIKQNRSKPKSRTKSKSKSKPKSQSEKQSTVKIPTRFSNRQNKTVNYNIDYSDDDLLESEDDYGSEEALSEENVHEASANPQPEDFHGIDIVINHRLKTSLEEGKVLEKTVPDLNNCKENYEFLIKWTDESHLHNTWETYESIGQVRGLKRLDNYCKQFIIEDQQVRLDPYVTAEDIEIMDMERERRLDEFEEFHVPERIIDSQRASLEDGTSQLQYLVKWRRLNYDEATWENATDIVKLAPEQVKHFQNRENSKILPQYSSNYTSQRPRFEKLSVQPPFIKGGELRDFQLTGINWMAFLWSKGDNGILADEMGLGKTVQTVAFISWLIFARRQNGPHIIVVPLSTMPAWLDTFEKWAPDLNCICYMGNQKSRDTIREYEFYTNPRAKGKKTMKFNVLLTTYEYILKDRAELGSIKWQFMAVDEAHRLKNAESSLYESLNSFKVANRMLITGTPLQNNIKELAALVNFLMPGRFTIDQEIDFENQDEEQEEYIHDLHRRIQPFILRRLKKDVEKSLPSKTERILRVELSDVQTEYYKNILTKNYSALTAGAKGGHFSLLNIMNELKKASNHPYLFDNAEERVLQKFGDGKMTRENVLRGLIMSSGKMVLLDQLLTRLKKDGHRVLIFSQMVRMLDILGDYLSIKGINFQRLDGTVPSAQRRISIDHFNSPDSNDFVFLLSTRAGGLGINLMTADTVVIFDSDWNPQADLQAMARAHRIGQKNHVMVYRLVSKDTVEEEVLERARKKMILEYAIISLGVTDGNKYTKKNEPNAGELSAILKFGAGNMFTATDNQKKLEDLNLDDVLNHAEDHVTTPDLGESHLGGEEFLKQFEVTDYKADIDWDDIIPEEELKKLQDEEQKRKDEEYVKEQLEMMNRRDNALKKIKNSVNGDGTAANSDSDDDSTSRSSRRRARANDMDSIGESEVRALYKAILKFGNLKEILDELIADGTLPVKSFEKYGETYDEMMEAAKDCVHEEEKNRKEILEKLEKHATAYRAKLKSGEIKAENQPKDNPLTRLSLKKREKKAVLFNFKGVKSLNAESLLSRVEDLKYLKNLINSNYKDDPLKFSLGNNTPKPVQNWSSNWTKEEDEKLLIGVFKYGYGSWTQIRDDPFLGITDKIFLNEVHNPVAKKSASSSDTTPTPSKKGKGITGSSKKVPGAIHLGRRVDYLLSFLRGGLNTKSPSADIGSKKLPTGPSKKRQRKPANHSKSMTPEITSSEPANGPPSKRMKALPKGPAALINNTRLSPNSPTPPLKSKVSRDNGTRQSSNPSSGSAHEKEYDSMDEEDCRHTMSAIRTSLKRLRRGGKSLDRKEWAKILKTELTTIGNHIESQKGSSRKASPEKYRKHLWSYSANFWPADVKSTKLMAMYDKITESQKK

Sequence of Protein translocase subunit SecA (Escherichia coli (strain K12)) (P10408 whole entry): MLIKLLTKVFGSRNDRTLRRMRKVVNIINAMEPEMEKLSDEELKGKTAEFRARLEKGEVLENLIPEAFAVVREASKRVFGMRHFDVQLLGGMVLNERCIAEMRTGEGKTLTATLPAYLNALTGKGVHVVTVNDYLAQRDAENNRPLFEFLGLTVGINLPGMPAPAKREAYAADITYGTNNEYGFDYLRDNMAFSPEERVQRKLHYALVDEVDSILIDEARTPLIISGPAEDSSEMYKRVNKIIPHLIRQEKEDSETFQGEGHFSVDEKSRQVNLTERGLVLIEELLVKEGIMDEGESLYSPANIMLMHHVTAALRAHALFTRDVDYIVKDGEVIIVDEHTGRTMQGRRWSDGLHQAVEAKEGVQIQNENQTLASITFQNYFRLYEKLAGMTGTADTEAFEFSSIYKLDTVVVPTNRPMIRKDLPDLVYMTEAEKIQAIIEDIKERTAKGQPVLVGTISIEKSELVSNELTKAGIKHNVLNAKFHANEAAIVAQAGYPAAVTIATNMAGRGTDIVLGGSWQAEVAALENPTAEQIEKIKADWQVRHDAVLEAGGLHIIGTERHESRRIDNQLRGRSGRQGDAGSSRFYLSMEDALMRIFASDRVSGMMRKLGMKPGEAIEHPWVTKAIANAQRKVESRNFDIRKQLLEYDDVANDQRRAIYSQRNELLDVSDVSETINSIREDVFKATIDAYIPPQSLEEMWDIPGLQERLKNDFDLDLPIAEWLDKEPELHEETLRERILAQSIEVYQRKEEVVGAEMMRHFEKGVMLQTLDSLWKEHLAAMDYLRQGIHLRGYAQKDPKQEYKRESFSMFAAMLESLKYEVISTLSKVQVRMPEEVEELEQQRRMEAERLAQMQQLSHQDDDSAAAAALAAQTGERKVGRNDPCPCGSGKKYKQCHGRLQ

| SMILES | Percent Effect [1] [%] | Percent Effect [2] [%] | Percent Effect [3] [%] | Percent Effect [4] [%] | Percent Effect (Trypanosoma cruzi) [%] | Percent Effect [5] [%] | Percent Effect [6] [%] | Percent Effect (Homo sapiens) [%] | Percent Effect [7] [%] | Percent Effect [8] [%] | Percent Effect [9] [%] |
| --- | --- | --- | --- | --- | --- | --- | --- | --- | --- | --- | --- |
| Cc1cc(C2CCCN(C(=O)c3cnccn3)C2)ccn1 (stereo not given) | 2.59 | 6.76 | 5.06 | 0.392 | -5.93 | 0.232 | 8.27 | 12.6 | 2.15 | 3.9 | 6.76 |
| Cc1n[nH]c(C2CN(C(=O)c3ccnc(C4CC4)n3)CCO2)n1 (stereo not given) | -1.78 | 10.4 | 5.44 | 10.3 | -0.0979 | 5.26 | 9.78 | -6.73 | 5.71 | -23.5 | -12.2 |
| COc1cccc(C2CC(=O)Nc3nc(N)sc32)c1OC (stereo not given) | 70.6 | 26.3 | -56.4 | -2.19 | 7.3 | 21.3 | 10.3 | -3.92 | -4.25 | -36.4 | -8.65 |
| O=C(CN1CCNCC1)N1CC[C@@H](c2ccc3ccccc3c2)[C@H](O)C1 | -0.963 | 8 | -4.87 | 12.2 | 0.876 | 2.08 | 14.7 | 10.1 | 7.1 | 13.6 | -3.45 |
| CCN(CC)C(=O)c1ccn(COc2ccccc2)n1 | -2.87 | -4 | 2.57 | 5.83 | 4.32 | -2.99 | 8.5 | 1.5 | 5.29 | 10.3 | -0.306 |
| COC(=O)CCNC(=O)c1ccoc1CN1c2ccccc2CC1C (stereo not given) | -4.57 | 0 | 6.85 | 8.39 | 1.98 | -18.4 | 19.9 | 9.3 | 6.25 | 3.7 | -2.6 |
| c1cc(CN2CCCC(c3noc(C4CC4)n3)C2)no1 (stereo not given) | 0.187 | -5.41 | -9.37 | 9.04 | 4.25 | -6.41 | 4.32 | 20.7 | 3.45 | 6.17 | -4.15 |
| Cc1csc(N2CCCN(C(=O)C(C(C)C)n3cncn3)CC2)n1 (stereo not given) | -1.03 | 13.5 | 0.997 | -3.98 | -5.29 | 3.51 | 10.9 | 19.3 | 6.93 | 15.8 | -2.71 |
| Cc1cnn(Cc2cc(F)ccc2F)c1NC(=O)C1COCCO1 (stereo not given) | -7.31 | 2.67 | 1.44 | 22.4 | 0.876 | 4.17 | 5.75 | 5.83 | 4.92 | 13.6 | -4.84 |
| Cc1cnc(CN(C)C2CCN(CCn3cc(C#N)cn3)C2)o1 (stereo not given) | 2.65 | 16.2 | -13.3 | -2.11 | -7.83 | -2 | 21.4 | 6.73 | 3.45 | 11.1 | -2.79 |
| CC(CN1CCOCC1)NCC1CCN(c2cnn(C)c(=O)c2)CC1 (stereo not given) | -4.77 | -1.39 | -4.64 | 1.85 | -1.85 | -0.883 | 4.21 | -10.4 | 0 | -10.3 | 1.95 |
| CCC(=O)N1CCC2(CC1)c1nc[nH]c1CCN2S(C)(=O)=O | -5.57 | 12.5 | -6.81 | 9.02 | 4.18 | 23 | 11.8 | 13.6 | 5.26 | 10.3 | -5.69 |
| O=C(NCC1CC1)N1CCN(Cc2ccc3c(c2)OCCO3)CC1 | -2.95 | 5.26 | 1.09 | 12.6 | 3.08 | 1.08 | 4.99 | 20 | 3.45 | 13.6 | 0.382 |
| COc1ccc(OCC(=O)NC(C)c2ccc(F)cc2)c(C(=O)O)c1 (stereo not given) | -5.45 | 5.41 | 1.14 | 2.91 | 2.05 | 5.21 | 0.944 | -0.568 | 4.3 | 13.6 | -5.02 |
| Cc1cc(N2CCN(Cc3nccn3C)CC2)cc(C)n1 | -3.69 | 1.39 | -5.16 | -5.41 | -5.93 | -0.883 | 12.1 | -10.6 | 0 | -2.56 | -1.23 |
| N#Cc1ccc(C(=O)N2CC[C@H]3[C@@H]2CCC(=O)N3c2cccnc2)cc1 | -4.52 | 13.5 | 3.21 | -7.6 | -2.44 | 3.5 | 18.3 | -4.58 | 1.08 | 12.8 | -4.36 |
| Cn1ccc(C(=O)NC2CCC23CCN(Cc2cccnc2)CC3)c1 (stereo not given) | -1.54 | 2.74 | 5.78 | 0.617 | 0 | 0.399 | 5.39 | 2.32 | -1.04 | -3.7 | 0.517 |
| CCS(=O)(=O)CCn1ccc(NC(=O)CCc2cccc(C)c2)n1 | -1.95 | 5.41 | 2.06 | -5.21 | -3.91 | -2.08 | 11.8 | 5.07 | 9.9 | 13.4 | 4.48 |
| CCc1nc(CN(Cc2cccs2)CC2CCCO2)no1 (stereo not given) | -0.473 | -11.4 | 2.16 | 0.0835 | -0.308 | 2.37 | 4.29 | 10.4 | -3.12 | 5.06 | 3.56 |
| COCC(=O)N1CCC(c2nccn2CC2CC2)CC1 | 0.53 | 10.8 | -6.45 | 8.36 | 5.41 | 8.57 | 19.8 | -2.14 | 6.88 | 19.5 | -2.23 |

Reference: ChEMBL document CHEMBL3988442, “University of Dundee, Small-Polar-MMV Screening Library” (2021)
